Records with an inconclusive call do not appear. Calls of active or inactive are those of the source. Rule for the calls, unless noted: active = hit-call score of the fitted dose curve at least 0.9, where 1 is the maximum; inactive = score below 0.9.

The record followed here is PubChem BioAssay (EPA / NIEHS).

Assay [1] can be described thus: ATG_TAL_CIS: Attagene CIS-FACTORIAL HepG2 Assay for human TAL Basal Promoter (AID 2282966).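 Note: background control endpoint measuring basal TAL promoter reporter mRNA not a specific factor.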 To be noted: HepG2 Attagene cis-factorial TAL promoter reporter; actives raise or lower the signal. Put shortly:
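HepG2 cells were transiently transfected with promoter-driven multiplexed reporter units and dosed for 24 h. Reporter mRNA was measured by RT-PCR with capillary electrophoresis fluorescence; bidirectional fits used DMSO as baseline, serving as a background control.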

Assay [2] can be described thus: ATG_TGFb_CIS: Attagene CIS-FACTORIAL HepG2 Assay for human Transforming Growth Factor (TGF) (AID 2282967). The note with it: HepG2 Attagene CIS TGFb reporter, mRNA transcription; actives raise or lower the signal. In outline: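 Liver HepG2 line, cis-factorial reporter panel, 24 h dosing. Quantitation: RT-PCR products labeled with 6-FAM, cut with HpaI, resolved by capillary electrophoresis; DMSO-referenced bidirectional analysis.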

The nature of assay [3]: ATG_VDRE_CIS: Attagene CIS-FACTORIAL HepG2 Assay for human Vitamin D Receptor Element (VDRE) (AID 2282968). To be noted: HepG2 VDRE cis-reporter transcription, actives raise or lower the signal. Put shortly: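 Transiently transfected HepG2 cells carrying cis-regulated reporter transcription units were exposed for 24 h. Reporter mRNA was measured by RT-PCR with fluorescent labelling and capillary electrophoresis, and fitted in both directions against DMSO.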

In assay [4] the target is Estrogen receptor (Homo sapiens) (UniProt P03372). Briefly: ATG_ERa_TRANS: Attagene TRANS-FACTORIAL HepG2 Assay for human Estrogen Receptor alpha (ERa) (AID 2282970; active = hit-call score of the fitted dose curve at least 0.9, where 1 is the maximum). To be noted: HepG2 Attagene TRANS ERa GAL4 reporter, mRNA. In outline:
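HepG2 cells transiently transfected with multiplexed GAL4-UAS reporter units; ERa activity read via exogenous chimeric NR-Gal4 protein. After 24 hour compound exposure, reporter mRNA measured by RT-PCR with 6-FAM labelling and capillary electrophoresis; gain-of-signal fitted relative to DMSO.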

For assay [5], the target named is X-box-binding protein 1 (Homo sapiens) (UniProt P17861). Briefly: ATG_Xbp1_CIS: Attagene CIS-FACTORIAL HepG2 Assay for human X-box Binding Protein 1 (XBP1) (AID 2282972). To be noted: HepG2 XBP1 cis-element reporter, Attagene multiplex; actives raise or lower the signal. Put shortly:
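HepG2, transient MRTU transfection (cis-promoter driven), 24 h compound exposure. Total RNA → oligo(dT) RT → PCR → 6-FAM labeling → HpaI cut → CE. Bidirectional fit vs DMSO.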

The target of assay [6] is Steroid hormone receptor ERR1 (Homo sapiens) (UniProt P11474). Briefly: ATG_ERRa_TRANS: Attagene TRANS-FACTORIAL HepG2 Assay for human Estrogen-Related Receptor alpha (ERRa) (AID 2282971; active = hit-call score of the fitted dose curve at least 0.9, where 1 is the maximum). The note with it: HepG2 Attagene TRANS reporter, ERRa transactivation. In outline: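 HepG2 cells transiently transfected with multiplexed GAL4-UAS reporter units reading chimeric ERRa-Gal4 activity; 24 h compound exposure. Reporter mRNA measured by RT-PCR, 6-FAM labelling, HpaI digest and capillary electrophoresis; gain of signal fitted versus DMSO baseline.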
Steroid hormone receptor ERR1 (Homo sapiens), sequence (P11474 whole entry, looked up, the tested form may be a part): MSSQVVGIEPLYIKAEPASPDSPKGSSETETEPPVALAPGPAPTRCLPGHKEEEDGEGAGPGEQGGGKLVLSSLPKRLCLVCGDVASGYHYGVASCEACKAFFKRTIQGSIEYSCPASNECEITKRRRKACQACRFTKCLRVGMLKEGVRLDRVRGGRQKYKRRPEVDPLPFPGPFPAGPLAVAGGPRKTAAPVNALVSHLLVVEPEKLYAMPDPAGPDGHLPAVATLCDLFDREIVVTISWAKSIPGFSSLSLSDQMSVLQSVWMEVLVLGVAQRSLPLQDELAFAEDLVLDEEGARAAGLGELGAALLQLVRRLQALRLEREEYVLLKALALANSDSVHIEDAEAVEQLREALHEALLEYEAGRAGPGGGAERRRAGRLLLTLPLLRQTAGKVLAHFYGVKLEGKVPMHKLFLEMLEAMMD

Assay [7] is described as follows: ATG_GAL4_TRANS: Attagene TRANS-FACTORIAL HepG2 Assay for GAL4 (Internal Marker) (AID 2282976; active = hit-call score of the fitted dose curve at least 0.9, where 1 is the maximum). To be noted: HepG2 Attagene TRANS GAL4 internal marker reporter. Put shortly: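 HepG2 cells transiently transfected with multiplexed GAL4-UAS reporter constructs were dosed for 24 h. Reporter mRNA was measured by RT-PCR, 6-FAM primer extension, HpaI digestion and capillary electrophoresis, and gain of signal was fitted relative to DMSO.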

The target of assay [8] is Estrogen-related receptor gamma (Homo sapiens) (UniProt P62508). Description: ATG_ERRg_TRANS: Attagene TRANS-FACTORIAL HepG2 Assay for human Estrogen-Related Receptor gamma (ERRg) (AID 2282977; active = hit-call score of the fitted dose curve at least 0.9, where 1 is the maximum;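 note: hits increase reporter signal over DMSO so potencies reflect activators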). The note with it: HepG2 Attagene TRANS reporter, ERRg transactivation. In outline: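 HepG2 cells transiently transfected with multiplexed GAL4-UAS reporter units driven by chimeric NR-Gal4 proteins; 24 h exposure. Reporter mRNA quantified by RT-PCR, fluorescent labelling, HpaI digestion and capillary electrophoresis; gain of signal vs DMSO.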
Estrogen-related receptor gamma (Homo sapiens), sequence (P62508 whole entry, looked up, the tested form may be a part): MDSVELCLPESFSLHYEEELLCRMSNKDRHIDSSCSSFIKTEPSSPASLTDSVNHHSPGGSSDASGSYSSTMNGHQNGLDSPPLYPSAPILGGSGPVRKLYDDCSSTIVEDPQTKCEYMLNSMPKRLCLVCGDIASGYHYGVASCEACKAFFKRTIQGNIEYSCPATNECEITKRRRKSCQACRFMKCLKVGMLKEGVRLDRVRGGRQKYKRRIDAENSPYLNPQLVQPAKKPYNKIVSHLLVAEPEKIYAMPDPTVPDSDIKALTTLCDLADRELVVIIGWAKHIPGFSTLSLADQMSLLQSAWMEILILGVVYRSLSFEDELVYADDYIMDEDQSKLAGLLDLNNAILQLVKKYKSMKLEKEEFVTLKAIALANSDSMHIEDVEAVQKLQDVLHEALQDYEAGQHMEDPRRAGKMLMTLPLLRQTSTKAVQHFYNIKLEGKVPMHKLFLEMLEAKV

Assay [9] is described as follows: ATG_M_19_TRANS: Attagene TRANS-FACTORIAL HepG2 Assay for M19 Transcription Factor (Internal Marker) (AID 2282974; active = hit-call score of the fitted dose curve at least 0.9, where 1 is the maximum). The note with it: HepG2 Attagene TRANS-FACTORIAL M19 internal marker reporter. In outline: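 Using RT-PCR and capillary electrophoresis, reporter mRNA from transiently transfected human HepG2 cells was quantified following 24 h exposure; activity was fitted in the positive direction against DMSO.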

The target of assay [10] is Nuclear receptor subfamily 1 group I member 3 (Homo sapiens) (UniProt Q14994). Description: ATG_CAR_TRANS: Attagene TRANS-FACTORIAL HepG2 Assay for human Constitutive Androstane Receptor (CAR) (AID 2282969; active = hit-call score of the fitted dose curve at least 0.9, where 1 is the maximum;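 note: activators raise reporter mRNA above DMSO so AC50 marks induction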). To be noted: HepG2 Attagene TRANS-FACTORIAL CAR reporter. In outline:
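HepG2 cells transiently transfected with GAL4-UAS reporter units; TRANS format reads activity of exogenous chimeric NR-Gal4 protein. After 24 h dosing, reporter mRNA quantified by RT-PCR, 6-FAM labelling and capillary electrophoresis; gain of signal fitted against DMSO.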

Nuclear receptor subfamily 1 group I member 3 (Homo sapiens), sequence (Q14994 whole entry, looked up, the tested form may be a part): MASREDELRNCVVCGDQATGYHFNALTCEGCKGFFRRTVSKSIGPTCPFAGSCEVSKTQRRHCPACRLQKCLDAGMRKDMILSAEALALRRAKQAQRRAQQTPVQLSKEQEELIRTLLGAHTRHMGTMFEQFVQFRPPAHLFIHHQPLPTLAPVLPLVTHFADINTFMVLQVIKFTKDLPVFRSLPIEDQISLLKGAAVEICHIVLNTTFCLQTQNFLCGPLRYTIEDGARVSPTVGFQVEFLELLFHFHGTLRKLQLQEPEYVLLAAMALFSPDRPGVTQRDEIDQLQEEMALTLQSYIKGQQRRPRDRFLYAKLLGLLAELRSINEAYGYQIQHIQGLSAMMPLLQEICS
X-box-binding protein 1 (Homo sapiens), sequence (P17861 whole entry, looked up): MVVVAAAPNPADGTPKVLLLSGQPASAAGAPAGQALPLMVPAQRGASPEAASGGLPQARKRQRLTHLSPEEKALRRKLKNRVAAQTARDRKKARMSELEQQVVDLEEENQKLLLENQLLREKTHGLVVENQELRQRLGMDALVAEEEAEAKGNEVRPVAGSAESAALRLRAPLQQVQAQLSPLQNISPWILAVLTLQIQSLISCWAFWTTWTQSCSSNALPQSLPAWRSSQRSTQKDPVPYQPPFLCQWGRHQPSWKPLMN
Estrogen receptor (Homo sapiens), sequence (P03372 whole entry, looked up, the tested form may be a part): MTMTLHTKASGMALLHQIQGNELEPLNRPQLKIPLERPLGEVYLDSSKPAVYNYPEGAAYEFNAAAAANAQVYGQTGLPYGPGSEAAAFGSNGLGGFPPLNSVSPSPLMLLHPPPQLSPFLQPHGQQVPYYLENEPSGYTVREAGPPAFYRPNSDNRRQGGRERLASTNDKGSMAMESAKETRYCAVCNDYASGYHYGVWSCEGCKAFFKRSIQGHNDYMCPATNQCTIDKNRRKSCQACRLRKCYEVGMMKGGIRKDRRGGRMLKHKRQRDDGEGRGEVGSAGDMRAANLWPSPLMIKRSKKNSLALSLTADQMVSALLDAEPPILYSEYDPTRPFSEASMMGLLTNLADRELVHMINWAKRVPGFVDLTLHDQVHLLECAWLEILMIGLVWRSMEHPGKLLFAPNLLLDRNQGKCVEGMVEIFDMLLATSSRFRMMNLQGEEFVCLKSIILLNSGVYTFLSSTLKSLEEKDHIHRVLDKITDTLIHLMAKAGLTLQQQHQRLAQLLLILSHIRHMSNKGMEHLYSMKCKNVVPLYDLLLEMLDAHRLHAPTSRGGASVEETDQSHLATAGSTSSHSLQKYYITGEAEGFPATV

On to `CCCCC(CC)COC(=O)c1c(Br)c(Br)c(Br)c(Br)c1C(=O)OCC(CC)CCCC` (stereo unspecified), for which the result in assay [1], in [2], in assay [3], in assay [4] and in assay [5] was inactive.

Consider `[N-]=[N+]=[N-]`, for which the compound was classed as inactive in assay [1], in assay [2], in assay [3], in assay [4] and in assay [5].

Usually AC50 stands for the concentration at which the activity in the assay is half-maximal. Take `CCC(C)(C)c1ccc(O)cc1`: the outcome in assay [1], in assay [2], in [3], in [6], in assay [5] and in assay [7] was inactive. In assay [8], the call was inactive. The AC50 in assay [4] is 2.25 µM (active).

For the compound `N#Cc1cc([N+](=O)[O-])ccc1N`, the outcome in assay [1], in assay [2], in assay [3], in assay [4], in [6] and in assay [5] was inactive. Also, the call in assay [7] was inactive.

On to `CCN(CC)C1CCCCC1`, for which the result in assay [1], in assay [2], in assay [3], in assay [4], in assay [6] and in assay [5] was inactive.

Regarding `OCC(F)(F)OC(F)(F)C(F)(F)OC(F)(F)C(F)(F)OC(F)(F)CO`, the compound was called inactive in assay [1], in assay [2], in [6], in assay [5] and in [9]. The results for the AC50 in assay [3] and in assay [4] were 18.6 µM (active) and 0.281 µM (active), respectively.

In the case of `ClC(Cl)(Cl)c1ccccc1`, the call in assay [1], in assay [2], in assay [3], in assay [10] and in assay [5] was inactive. In addition, in assay [4], the AC50 is 45.2 µM (active).

Take `CC(Cl)(Cl)C(=O)O`: the call in [1], in assay [2], in assay [3], in [4] and in [5] was inactive.

Regarding `CO/N=C(/C(=O)OC)c1ccccc1COc1ccccc1C`, the outcome in assay [1] and in assay [2] was inactive. Besides, the AC50 in assay [3] is 13 µM (active); in assay [4], 2.6 µM (active); in assay [5], 35.2 µM (active).

`CCOP(=S)(OCC)SCn1nnc2ccccc2c1=O`: the compound was called inactive in [1], in assay [2], in assay [6], in assay [5], in [9] and in assay [8]. Moreover, the AC50 in assay [3] was 1.61 µM (active); in [4], 3.08 µM (active).

As for `Nc1cc2c3c(c1)C(c1ccccc1)=N[C@@H](NC(=O)c1cccnc1)C(=O)N3CC2`, the compound was classed as inactive in assay [1], in assay [2] and in assay [4]. In addition, the AC50 is 38.4 µM (active) in [3] and 92.1 µM (active) in assay [5].

`CCOP(=S)(OCC)SCS(=O)(=O)CC`: the call in [1], in assay [2], in assay [3], in assay [10], in assay [4] and in [6] was inactive. The result in assay [5], in [9] and in assay [7] was inactive.

Consider `CCOc1ccc(C(C)(C)COCc2cccc(Oc3ccccc3)c2)cc1`, for which the compound was classed as inactive in [1], in assay [2], in [4], in [5] and in assay [9]. Also, the AC50 in [3] is 5.77 µM (active).

For the compound `O=S(=O)(c1ccc(O)cc1)c1ccc(O)cc1`, the compound was classed as inactive in [1], in assay [2], in assay [3] and in assay [5]. The AC50 in [4] was 1.06 µM (active).

Regarding `Cc1cc(C)c(C(=O)P(=O)(c2ccccc2)c2ccccc2)c(C)c1`, the outcome in assay [1] and in assay [2] was inactive. In addition, the AC50 in assay [3] is 0.54 µM (active); in assay [4], 25.5 µM (active); in [5], 53.4 µM (active).

As to `C=C(C)C(=O)OCC1CO1` (stereo unspecified), the result in [1], in assay [2], in [3], in assay [5] and in assay [7] was inactive.

Turning to `COP(=O)(CCC(=O)NCO)OC`, the call in [1], in assay [2], in assay [3], in [6], in assay [5] and in [8] was inactive.

Regarding `c1cc2c3c(cccc3c1)CC2`, the call in assay [1], in assay [2], in assay [10], in assay [4], in assay [5] and in assay [9] was inactive.

As to `ClC(Cl)=C(c1ccc(Cl)cc1)c1ccccc1Cl`, the AC50 in assay [1] is 177 µM (active); in assay [4], 2.02 µM (active); in [5], 100 µM (active). Moreover, the call in assay [2], in assay [3] and in assay [9] was inactive.

`CC(C)(C)c1ccc(O)cc1`: the call in assay [1] and in assay [2] was inactive. Moreover, in assay [5], the AC50 is 171 µM (active).

`COC(N)=O`: the result in assay [1], in assay [2], in assay [3], in [5], in assay [9] and in [7] was inactive.

As to `C=CC(=O)OCC(F)(F)C(F)F`, the result in assay [1], in assay [2], in assay [6], in [5] and in assay [7] was inactive. Also, in [3], the AC50 is 90.3 µM (active).

Consider `O=NN1CCCC1`, for which the call in assay [1], in assay [2], in assay [3], in assay [4], in assay [5] and in assay [9] was inactive. The outcome in assay [7] was inactive.

As to `N#Cc1ccc(O)cc1`, the compound was classed as inactive in [1], in assay [2], in [3], in assay [4], in assay [5] and in [9]. In addition, the compound was called inactive in assay [7].

With `CC(O)C#N` (stereo unspecified), the call in assay [1], in assay [2], in assay [3], in assay [4], in assay [5] and in assay [7] was inactive.

Turning to `CCOP(=S)(S)OCC`, the call in assay [1], in [2], in assay [3], in assay [4], in assay [5] and in [7] was inactive.

Regarding `Cc1cccc(N)c1`, the result in assay [1], in assay [2], in assay [3] and in assay [5] was inactive.

In the case of `CCNc1nc(Cl)nc(NC(C)(C)C)n1`, the outcome in [1], in assay [2], in assay [3], in assay [5] and in [7] was inactive. Also, in assay [4], the AC50 was 1.54 µM (active).

Regarding `Cc1ccc2c(c1N)C(=O)c1ccccc1C2=O`, the outcome in assay [1], in [2], in assay [6], in assay [5], in [9] and in assay [8] was inactive. For the same compound, the AC50 in assay [4] was 4.04 µM (active).

As for `Cc1ccc(C(=O)Cl)cc1`, the call in [1], in [2], in assay [3], in [6], in [5] and in assay [9] was inactive. The outcome in [7] and in assay [8] was inactive.
